Records with an inconclusive call do not appear. Calls of active or inactive are those of the source. Unless noted, the call rests on the fitted dose curve; in most records, active means well fitted curve in the direction sought with a large enough effect in the repeat runs; inconclusive means weak or mixed curves; inactive means no such curve, though single readings can be large; an effect the other way counts as inactive or inconclusive.
Experiments:
[1] = qHTS assay to test for compound auto fluorescence at 535 nm (green) in HEK293 cells (AID 720680)
[2] = qHTS assay to test for compound auto fluorescence at 460 nm (blue) in HEK293 cell free culture (AID 720681)
Outline: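 Test compounds were pinned into cell-free culture medium (DMEM with 10% FBS) and fluorescence was read directly at Ex/Em 405/460 nm. Signals were expressed as fluorescence equivalents of triamterene, with DMSO vehicle as control.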

[3] = qHTS assay to test for compound auto fluorescence at 535 nm (green) in HEK293 cell free culture (AID 720682)
Outline: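 DMEM + 10% FBS, cell-free; cpd or DMSO pinned in; Ex485/Em535 read; output as fluorescein-equivalent signal.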

[4] = qHTS assay to test for compound auto fluorescence at 590 nm (red) in HEK293 cell free culture (AID 720683)
Outline: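 Tox21 10K library compounds were pinned into cell-free DMEM with 10% FBS and fluorescence was read at excitation 540 nm. Activity is expressed as Rose Bengal sodium equivalency.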

[5] = qHTS assay to test for compound auto fluorescence at 590 nm (red) in HepG2 cell free culture (AID 720684)
Outline: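 Measured in medium alone (MEM containing 10% FBS) following pintool addition of compound; emission at 590 nm with 540 nm excitation, referenced to Rose Bengal sodium.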

[6] = qHTS assay to test for compound auto fluorescence at 460 nm (blue) in HepG2 cell free culture (AID 720685)
Outline: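 Compound (23 nL) or DMSO pinned into cell-free MEM with 10% FBS; blue fluorescence read at 405/460 nm excitation/emission, expressed as auto-fluorescence equivalency to triamterene.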

[7] = qHTS assay to test for compound auto fluorescence at 535 nm (green) in HepG2 cell free culture (AID 720686)
[8] = qHTS assay to test for compound auto fluorescence at 460 nm (blue) in HepG2 cells (AID 720687)
Outline: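 Cells (2,000/well in MEM with 10% FBS) attached overnight at 37 C, then were exposed to compound or DMSO for 1 hr at 37 C, 5% CO2. Fluorescence read at Ex/Em 405/460 nm, expressed as triamterene-equivalent signal.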

[9] = biological target: Glucocorticoid receptor (Homo sapiens) (UniProt P04150); experiment: qHTS assay to identify small molecule agonists of the glucocorticoid receptor (GR) signaling pathway (AID 720691; active means well fitted activation curve with a large enough effect in the signal ratio in the repeat runs, not every such curve was filed as active; the % refers to the signal ratio); conditions: GR-bla HeLa, beta-lactamase reporter ratio, 18 h; activation: at 62.4 µM (top of the series)
Outline: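 Agonist mode in a HeLa line carrying a GRE-controlled beta-lactamase reporter. Compounds act for 18 h at 37 C before a 2 h room-temperature FRET substrate step and fluorescence reading.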

[10] = biological target: Glucocorticoid receptor (Homo sapiens) (UniProt P04150); experiment: qHTS assay to identify small molecule antagonists of the glucocorticoid receptor (GR) signaling pathway (AID 720692; active means well fitted inhibition curve with a large enough effect in the signal ratio in the repeat runs, not every such curve was filed as active; the % refers to the signal ratio; further: potency means the concentration at half of the fitted maximal effect)
Outline: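 Cells plated, rested 4 h at 37 C/5% CO2; compounds in DMSO pin-transferred; dexamethasone added to 5 nM final; 18 h at 37 C; B/G FRET substrate added, 2 h room temperature; fluorescence measured.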

[11] = qHTS assay to identify small molecule antagonists of the glucocorticoid receptor (GR) signaling pathway - cell viability counter screen (AID 720693); further: nearly all actives have a fitted effect of over 55% in size; further: potency means the concentration at half of the fitted maximal effect
[12] = qHTS assay for identifying genotoxic compounds that show differential cytotoxicity against isogenic chicken DT40 cell lines with known DNA damage response pathways - wild type cell line (AID 743012); further: nearly all actives have a fitted effect of over 60% in size; further: potency means the concentration at half of the fitted maximal effect
Outline: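 Cells (DT40 wild type, 300/well) are treated with DMSO-dissolved compounds after a ~0.5 h pre-incubation and kept 40 h at 37 C/5% CO2. Viability is then measured by CellTiter-Glo luminescence following 30 min at room temperature.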

[13] = qHTS assay for identifying genotoxic compounds that show differential cytotoxicity against isogenic chicken DT40 cell lines with known DNA damage response pathways - Rev3 mutant cell line (AID 743014); further: nearly all actives have a fitted effect of over 55% in size; further: potency means the concentration at half of the fitted maximal effect
[14] = qHTS assay for identifying genotoxic compounds that show differential cytotoxicity against isogenic chicken DT40 cell lines with known DNA damage response pathways - Rad54/Ku70 mutant cell line (AID 743015); further: nearly all actives have a fitted effect of over 60% in size; further: potency means the concentration at half of the fitted maximal effect
[15] = qHTS assay to identify small molecule antagonists of the androgen receptor (AR) signaling pathway - cell viability counter screen (AID 743033; further: nearly all actives have a fitted effect of over 45% in size)
[16] = biological target: Androgen receptor (Homo sapiens) (UniProt P10275); experiment: qHTS assay to identify small molecule antagonists of the androgen receptor (AR) signaling pathway (AID 743035; active means well fitted inhibition curve with a large enough effect in the signal ratio in the repeat runs, not every such curve was filed as active; the % refers to the signal ratio)
Outline: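 Antagonism is scored as loss of R1881-driven beta-lactamase reporter expression in HEK293 cells carrying the reporter under a UAS element, after 16 h co-treatment at 37C and a 2 h room-temperature FRET substrate read.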

[17] = biological target: Androgen receptor (Homo sapiens) (UniProt P10275); experiment: qHTS assay to identify small molecule agonists of the androgen receptor (AR) signaling pathway (AID 743036; active means well fitted activation curve with a large enough effect in the signal ratio in the repeat runs, with a control signal flat, not every such curve was filed as active; the % refers to the signal ratio)
Outline: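 Screening used 2,000 AR-bla HEK293 cells per well, treated 16 h at 37C with test compounds in DMSO alongside positive and DMSO-only controls; beta-lactamase activity was then read by LiveBLAzer B/G FRET fluorescence after 2 h at room temperature.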

[18] = biological target: Androgen receptor (Homo sapiens) (UniProt P10275); experiment: qHTS assay to identify small molecule agonists of the androgen receptor (AR) signaling pathway using the MDA cell line (AID 743040; further: nearly all actives have a fitted effect of over 20% in size)
Outline: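 Luminescence from ONE-Glo, read after 30 min at room temperature, reflects MMTV-driven luciferase in MDA-kb2 cells (AR- and GR-responsive). Treatment lasted 16 h at 37C, 0% CO2.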

[19] = qHTS assay to identify small molecule antagonists of the androgen receptor (AR) signaling pathway using the MDA cell line - cell viability counter screen (AID 743041; further: nearly all actives have a fitted effect of over 45% in size)
Outline: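 Viability counter screen run alongside the AR antagonist reporter: cells seeded 5 h before compound, R1881 added, 16 h incubation at 37C without CO2, fluorescent CellTiter-Fluor signal quantified.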

[20] = biological target: Androgen receptor (Homo sapiens) (UniProt P10275); experiment: qHTS assay to identify small molecule antagonists of the androgen receptor (AR) signaling pathway using the MDA cell line (AID 743042; further: nearly all actives have a fitted effect of over 55% in size; further: potency means the concentration at half of the fitted maximal effect)
Outline: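 MDA-kb2 cells (human breast carcinoma, stably carrying an MMTV-luciferase reporter responsive to AR and GR) were plated at 3,000 cells/well and preincubated 5 hr at 37C, then given compound plus R1881 agonist for 16 h. ONE-Glo luminescence was read.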

Measured: Potency

Chain of Glucocorticoid receptor (Homo sapiens) (P04150 whole entry, looked up): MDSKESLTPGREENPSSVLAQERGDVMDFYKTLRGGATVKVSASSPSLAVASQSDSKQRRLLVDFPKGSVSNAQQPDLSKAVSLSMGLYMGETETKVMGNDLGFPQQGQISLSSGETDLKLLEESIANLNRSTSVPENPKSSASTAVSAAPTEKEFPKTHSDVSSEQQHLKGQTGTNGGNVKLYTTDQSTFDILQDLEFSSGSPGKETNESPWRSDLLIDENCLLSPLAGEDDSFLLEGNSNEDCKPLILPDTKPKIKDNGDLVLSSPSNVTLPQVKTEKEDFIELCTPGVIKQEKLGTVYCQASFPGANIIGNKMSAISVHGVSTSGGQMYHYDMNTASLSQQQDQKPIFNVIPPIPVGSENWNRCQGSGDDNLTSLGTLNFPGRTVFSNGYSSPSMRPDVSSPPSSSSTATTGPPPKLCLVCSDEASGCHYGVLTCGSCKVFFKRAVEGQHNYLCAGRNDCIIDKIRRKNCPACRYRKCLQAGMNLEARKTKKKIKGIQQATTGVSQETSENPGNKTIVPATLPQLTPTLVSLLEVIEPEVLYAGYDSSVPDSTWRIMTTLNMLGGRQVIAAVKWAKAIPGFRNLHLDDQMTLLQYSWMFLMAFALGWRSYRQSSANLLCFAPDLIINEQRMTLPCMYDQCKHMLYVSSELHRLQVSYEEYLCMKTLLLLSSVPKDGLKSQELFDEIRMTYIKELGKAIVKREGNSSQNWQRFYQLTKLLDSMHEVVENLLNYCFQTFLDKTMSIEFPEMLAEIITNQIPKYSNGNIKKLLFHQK
Chain of Androgen receptor (Homo sapiens) (P10275 whole entry, looked up): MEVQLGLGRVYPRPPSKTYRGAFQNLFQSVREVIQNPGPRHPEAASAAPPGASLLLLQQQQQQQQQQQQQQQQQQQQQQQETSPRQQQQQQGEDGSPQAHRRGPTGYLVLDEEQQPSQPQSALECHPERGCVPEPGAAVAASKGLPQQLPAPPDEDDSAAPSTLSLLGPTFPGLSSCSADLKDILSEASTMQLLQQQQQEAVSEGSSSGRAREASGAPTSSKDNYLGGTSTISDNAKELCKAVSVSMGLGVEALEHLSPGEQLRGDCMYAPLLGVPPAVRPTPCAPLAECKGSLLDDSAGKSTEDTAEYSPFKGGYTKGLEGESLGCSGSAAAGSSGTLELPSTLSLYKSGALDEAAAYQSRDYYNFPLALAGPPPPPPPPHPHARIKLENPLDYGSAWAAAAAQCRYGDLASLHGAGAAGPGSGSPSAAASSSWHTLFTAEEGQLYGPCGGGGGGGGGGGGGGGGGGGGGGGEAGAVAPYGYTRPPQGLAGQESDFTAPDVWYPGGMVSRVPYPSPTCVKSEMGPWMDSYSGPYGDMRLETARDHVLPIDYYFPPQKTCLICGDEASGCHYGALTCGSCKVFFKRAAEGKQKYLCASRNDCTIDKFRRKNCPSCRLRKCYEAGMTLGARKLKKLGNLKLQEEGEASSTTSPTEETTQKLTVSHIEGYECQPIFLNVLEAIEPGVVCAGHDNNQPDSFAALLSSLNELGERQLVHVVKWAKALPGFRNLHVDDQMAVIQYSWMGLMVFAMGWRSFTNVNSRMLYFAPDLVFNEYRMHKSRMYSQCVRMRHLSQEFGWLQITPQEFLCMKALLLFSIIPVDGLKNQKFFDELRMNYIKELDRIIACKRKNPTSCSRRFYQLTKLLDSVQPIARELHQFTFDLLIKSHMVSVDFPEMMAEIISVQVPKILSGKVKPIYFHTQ

CC1(C)S[C@@H]2[C@H](NC(=O)C(C(=O)Oc3ccc4c(c3)CCC4)c3ccccc3)C(=O)N2[C@H]1C(=O)O (stereo not given in full)
inactive: [1] | [2] | [3] | [4] | [5] | [6] | [7] | [8] | [9] | [10] | [11] | [12] | [13] | [14] | [15] | [16] | [17] | [18] | [19] | [20]

CC1CCCC1
inactive: [1] | [2] | [3] | [4] | [5] | [6] | [7] | [8]

N[C@@H](C(=O)N[C@@H]1C(=O)N2C(C(=O)O)=C(CSc3cn[nH]n3)CS[C@H]12)c1ccc(O)cc1
inactive: [1] | [2] | [3] | [4] | [5] | [6] | [7] | [8] | [9] | [10] | [11] | [12] | [13] | [14] | [15] | [16] | [17] | [18] | [19] | [20]

CC(CN1c2ccccc2Sc2ccc(S(=O)(=O)N(C)C)cc21)N(C)C (stereo not given)
active: [12] 11.9 µM | [13] 26.6 µM | [14] 18.8 µM
inactive: [1] | [2] | [3] | [4] | [5] | [6] | [7] | [8] | [9] | [10] | [11] | [15] | [16] | [17] | [18] | [19] | [20]

Nc1ccn(C[C@@H](CO)OCP(=O)(O)O)c(=O)n1
inactive: [1] | [2] | [3] | [4] | [5] | [6] | [7] | [8] | [9] | [10] | [11] | [12] | [13] | [14] | [15] | [16] | [17] | [18] | [19] | [20]

COC(=O)CCC(=O)CN
inactive: [1] | [2] | [3] | [4] | [5] | [6] | [7] | [8] | [9] | [10] | [11] | [12] | [13] | [14] | [15] | [19]

O=C(O)c1nc(=O)[nH]c(=O)[nH]1
inactive: [1] | [2] | [3] | [4] | [5] | [6] | [7] | [8] | [9] | [10] | [11] | [12] | [13] | [14] | [15] | [16] | [17] | [18] | [19] | [20]

CNc1cc(OC)c(C(=O)N[C@H]2CCN(Cc3ccccc3)[C@H]2C)cc1Cl
active: [12] 5.96 µM | [13] 4.73 µM | [14] 8.41 µM
inactive: [1] | [2] | [3] | [4] | [5] | [6] | [7] | [8] | [9] | [10] | [11] | [15] | [19]

CC1=C[C@H](O)CC(C)(C)[C@H]1/C=C/C(C)=C/C=C/C(C)=C/C=C/C=C(C)/C=C/C=C(C)/C=C/C1=C(C)C[C@@H](O)CC1(C)C
inactive: [1] | [2] | [3] | [4] | [5] | [6] | [7] | [8] | [9] | [11] | [15] | [17] | [18] | [19]
active: [10] 23.9 µM | [12] 11.9 µM | [13] 18.8 µM | [14] 21.1 µM

CC[N+](C)(C)Cc1ccccc1Br
inactive: [1] | [2] | [3] | [4] | [5] | [6] | [7] | [8] | [9] | [10] | [11] | [12] | [13] | [14] | [15] | [16] | [18] | [19] | [20]

CO[C@H]1C[C@@H]2CC[C@@H](C)[C@@](O)(O2)C(=O)C(=O)N2CCCC[C@H]2C(=O)O[C@H]([C@H](C)C[C@@H]2CC[C@@H](OCCO)[C@H](OC)C2)CC(=O)[C@H](C)/C=C(\C)[C@@H](O)[C@@H](OC)C(=O)[C@H](C)C[C@H](C)/C=C/C=C/C=C/1C
active: [10] 7.56 µM | [11] 23.9 µM | [12] 0.0094 µM | [13] 0.0075 µM | [14] 0.0168 µM | [20] 23.7 µM
inactive: [1] | [2] | [3] | [4] | [5] | [6] | [7] | [8] | [9] | [15] | [18]

Cc1ccc(/C(=C\CN2CCCC2)c2cccc(/C=C/C(=O)O)n2)cc1
inactive: [1] | [2] | [3] | [4] | [5] | [6] | [7] | [8] | [9] | [10] | [11] | [12] | [13] | [14] | [15] | [19]
